The text below walks through data of PubChem BioAssay (NCATS).

Structures are written as SMILES. Inconclusive results are not listed. Activity calls are given as the source filed them. The call rests on the fitted dose curve; in most records, active means well fitted curve in the direction sought with a large enough effect; inconclusive means small, poorly fitted or top-dose-only effect, or another doubt; inactive means no such curve, though single readings can be large; an effect the other way counts as inactive or inconclusive.

One test concerns HeLa. In words: Primary qHTS to identify gynecologic anti-cancer compounds using libraries of approved drugs and bioactive compounds (AID 1345084). Further: nearly all actives have a fitted effect of over 55% in size. The settings on record: Gynecologic cancer cell panel viability, ATPlite luminescence, 48 h; series mostly up to 57.5 µM. In a few lines: (§1)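 Cells, 1,000 per well, were allowed to settle for 16 h at 37 C before compound addition. Five concentrations were tested for 48 h, and viability was read by ATPlite luminescence after 15 min at room temperature.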
In general terms: Quantitative high-throughput screening tests each substance at several concentrations.

For another test, the system named is Hek293T. The description is as above. The settings on record: Gynecologic cancer cell panel viability, ATPlite luminescence, 48 h, control line for the selectivity index; series mostly up to 57.5 µM. Put shortly:
as §1

In another test the test system is JEG-3. The description is as above. Conditions: Gynecologic cancer cell panel viability, ATPlite luminescence, 48 h; series mostly up to 57.5 µM. Put shortly:
as §1
In general terms: Cellular ATP, detected with luciferase, serves as a proxy for viable cell number.

For another test, the system named is PA-1. Described as above. Conditions: Gynecologic cancer cell panel viability, ATPlite luminescence, 48 h; series mostly up to 57.5 µM. Put shortly: as §1
In a further test the test system is SKOV3. Described as above. The settings on record: Gynecologic cancer cell panel viability, ATPlite luminescence, 48 h; series mostly up to 57.5 µM. Put shortly:
as §1

The subject of another test is Tov-21-G. Described as above. The settings on record: Gynecologic cancer cell panel viability, ATPlite luminescence, 48 h; series mostly up to 57.5 µM. Put shortly: as §1
In a further test the test system is Tov112D. The test is described as above. Conditions: Gynecologic cancer cell panel viability, ATPlite luminescence, 48 h; series mostly up to 57.5 µM. Put shortly:
as §1

The nature of test [1]: Drug repurposing screens with cells derived from glioblastoma tumor samples (AID 1345199). Further: nearly all actives have a fitted effect of over 40% in size. The settings on record: GBM patient neurospheres viability, ATP luminescence, 48 h; Potency: tumour line A unless noted; series mostly up to 45.9 µM. Put shortly:
(§2)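 Four patient lines of CD133+ GBM neurospheres were screened at several concentrations; hits were retested in those lines plus three slower-growing GBM lines, using 48-hour treatment and ATP-based viability.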

A further test concerns astro. The description is as above. The settings on record: viability, ATP luminescence, 48 h; series mostly up to 45.9 µM. In a few lines: as §2
The next test has as its system OV90. The test is described as follows: Primary qHTS to identify gynecologic anti-cancer compounds using libraries of approved drugs and bioactive compounds (AID 1345084). Further: nearly all actives have a fitted effect of over 55% in size. Conditions: Gynecologic cancer cell panel viability, ATPlite luminescence, 48 h; series mostly up to 57.5 µM. In a few lines: as §1
Potency means the concentration at half of the fitted maximal effect.

In the case of `CC(Cc1ccc(O)cc1)NCC(O)c1cc(O)cc(O)c1` (configuration not stated), the Potency result in the test on HeLa, in the test with Hek293T, with JEG-3, in the test on PA-1, in the test with SKOV3 and in the test with Tov-21-G was “inactive” in each case. Also, the Potency result (in the test with Tov112D; in [1]; in the test with astro) was “inactive” in each case.

For `c1ccc(C2(c3ccccc3)CC2C2=NCCN2)cc1` (configuration not stated), the Potency result in test [1] was “inactive”.

For the compound `O=[N+]([O-])c1c2ccccc2cc2ccccc12`, the Potency result in the test on Hek293T, in the test with JEG-3, in the test on OV90, in the test on PA-1, in the test with Tov-21-G and in the test with Tov112D was “inactive” throughout. Also, in the test on astro, the Potency result is “inactive”.

As to `CCCN1CCC[C@H](c2cccc(O)c2)C1`, in test [1], the Potency result was “inactive”.

With `O=C(O)CNC(=O)c1c(O)c2ccccc2n(Cc2ccccc2)c1=O`, the Potency result in the test with HeLa, in the test with Hek293T, with OV90, with PA-1, with SKOV3 and in the test with Tov-21-G was “inactive” each time. For the same compound, the Potency result in the test on Tov112D was “inactive”.

On to `S=C(SSC(=S)N1CCCCC1)N1CCCCC1`, for which the Potency entry (with HeLa; in test [1]; in the test on astro) was “inactive” in each case. For the same compound, the Potency is 17.8 µM (active) with Hek293T, 10 µM (active) in the test with OV90, 3.98 µM (active) with SKOV3 and 14.1 µM (active) in the test with Tov112D.

Turning to `O=C(O)C(Cl)Cl`, the Potency result with HeLa, with JEG-3, in the test with OV90, with PA-1, with Tov-21-G and in the test with Tov112D was “inactive” in each case. In addition, the Potency result in [1] is “inactive”.

On to `CC1(N2CCC(n3c([C@@H]4CCCNC4)nc4ccccc43)CC2)CCCCCCC1`, for which the Potency in the test on JEG-3 is 11.2 µM (active); in the test with OV90, 12.6 µM (active); in the test with PA-1 it was 15800 nM (active); in the test on Tov112D it was 22.4 µM (active).

As for `NC1=NC(=O)N2CC12` (configuration not stated), the Potency entry in test [1] was “inactive”.

As to `C[C@]12N[C@H](Cc3ccccc31)c1ccccc12`, the Potency entry in [1] was “inactive”.

For `Nc1ccc(N=Nc2ccccc2)cc1`, the Potency with OV90 was 39.8 µM (active). The Potency result in [1] was “inactive”.

Turning to `O=c1[nH]c2ccc(Cl)cc2c(N[C@@H]2CN3CCC2CC3)c1-c1nc2ccccc2[nH]1`, the Potency is 3160 nM (active) in the test on HeLa, 5.01 µM (active) in the test on OV90, 2240 nM (active) in the test on PA-1 and 25.1 µM (active) in the test on Tov112D.

As to `CCCCc1ccc(C(=O)O)nc1`, the Potency result in [1] is “inactive”.

In the case of `CCNC(=O)C[C@@H]1N=C(c2ccc(Cl)cc2)c2cc(OC)ccc2-n2c(C)nnc21`, the Potency in the test on PA-1 was 891 nM (active). For the same compound, in the test on Tov112D, the Potency entry is “inactive”.

With `CO/C=C(/C(=O)OC)c1ccccc1Oc1cc(Oc2ccccc2C#N)ncn1`, the Potency in the test with Hek293T is 17.8 µM (active); with OV90, 17.8 µM (active); in the test on SKOV3 it was 7.94 µM (active); in the test with astro it was 14.1 µM (active).

In the case of `O=C(O)c1cc(Oc2ccc(C(F)(F)F)cc2Cl)ccc1[N+](=O)[O-]`, the Potency entry in the test with HeLa, in the test with OV90, with PA-1, in the test on SKOV3, in the test with Tov-21-G and in the test with Tov112D was “inactive” in each case. The Potency result (in test [1]; with astro) was “inactive” each time.

In the case of `Nc1ccc(Sc2ccc(N)cc2)cc1`, the Potency entry in the test with HeLa, in the test on Hek293T, with JEG-3, with SKOV3, in the test on Tov-21-G and in the test with Tov112D was “inactive” each time.

`CC(C)NC(C)Cc1ccc(I)cc1` (configuration not stated): the Potency entry with astro was “inactive”.

With `CCCCC(CC)COC(=O)c1ccccc1C(=O)OCC(CC)CCCC` (configuration not stated), the Potency result in the test on HeLa, in the test on Hek293T, in the test with JEG-3, in the test on PA-1, with Tov-21-G and in the test on Tov112D was “inactive” throughout. Further, the Potency result with astro was “inactive”.

In the case of `CN(C)[C@@H]1C(=O)C(C(N)=O)=C(O)[C@@]2(O)C(=O)C3=C(O)c4c(O)cccc4[C@@](C)(O)[C@H]3[C@H](O)[C@@H]12`, in test [1], the Potency entry is “inactive”.

For `C/C=C(/C)C(=O)O[C@H]1C(C)=C2[C@H]([C@@H]1OC(=O)CCCCCCC)[C@@](C)(OC(C)=O)C[C@H](OC(=O)CCC)[C@@]1(O)[C@H]2OC(=O)[C@@]1(C)O`, the Potency with HeLa is 447 nM (active); with JEG-3 it was 0.447 µM (active); in the test on PA-1, 158 nM (active); in the test with Tov112D it was 0.501 µM (active).

As to `CCCCCCCCCC(CC)c1ccc(S(=O)(=O)O)cc1` (configuration not stated), the Potency result in the test with HeLa, in the test on Hek293T, in the test on JEG-3, in the test on PA-1, with Tov-21-G and in the test with Tov112D was “inactive” in each case. Besides, the Potency entry (in test [1]; in the test with astro) was “inactive” throughout.

Regarding `Nc1ccc(Cl)cc1N`, the Potency entry in the test with HeLa, in the test with Hek293T, in the test with JEG-3, in the test on PA-1 and in the test on Tov112D was “inactive” throughout.

As for `COc1ccc(N(C(=O)Oc2c(C)cccc2C)c2ccnc(Nc3ccc(N4CCN(C)CC4)cc3)n2)c(OC)c1`, the Potency entry in the test on Hek293T, in the test on JEG-3 and in the test with OV90 was “inactive” each time.

Take `CCCN(CCC)c1c([N+](=O)[O-])cc(S(N)(=O)=O)cc1[N+](=O)[O-]`: in the test with JEG-3, the Potency result was “inactive”.

With `COc1ccc(C(c2ccc(OC)cc2)C(Cl)(Cl)Cl)cc1`, the Potency entry with Hek293T, in the test with JEG-3, in the test with PA-1, in the test on Tov-21-G and with Tov112D was “inactive” throughout.

Consider `O=[N+]([O-])c1cc([N+](=O)[O-])c2ccccc2c1`, for which the Potency entry in the test with Hek293T, in the test with JEG-3, with OV90, with PA-1, in the test on Tov-21-G and in the test on Tov112D was “inactive” throughout. The Potency result in test [1] was “inactive”.

Consider `CC(C)[C@]12O[C@H]1[C@@H]1O[C@]13[C@]1(O[C@H]1C[C@H]1C4=C(CC[C@@]13C)C(=O)OC4)[C@@H]2O`, for which the Potency was 158 nM (active) with HeLa, 100 nM (active) in the test with PA-1 and 0.1 µM (active) with Tov112D.

With `CC(C)Oc1cccc(NC(=O)c2ccccc2C(F)(F)F)c1`, the Potency entry in the test on JEG-3 and in the test with astro was “inactive” in each case. Also, the Potency in the test on OV90 was 31.6 µM (active).

As for `C[N+](C)(C)CC(=O)O`, in test [1], the Potency result is “inactive”.

Take `NC(=O)CN1CC(O)CC1=O` (configuration not stated): the Potency result in test [1] is “inactive”.

With `CCOCCOC(C)=O`, the Potency entry with HeLa, in the test with JEG-3, in the test with OV90, with SKOV3, in the test on Tov-21-G and in the test with Tov112D was “inactive” in each case. Further, in test [1], the Potency result is “inactive”.

For `CCCCCCCCCCCCCCCC[N+](C)(C)C`, the Potency in the test with SKOV3 is 28.2 µM (active); in the test with Tov-21-G, 7.94 µM (active).

On to `CCO/N=C(\CC)C1=C(O)CC(c2c(C)cc(C)cc2C)CC1=O` (configuration not stated), for which the Potency entry in the test with HeLa, in the test with Hek293T, in the test on OV90, in the test on PA-1, with SKOV3 and with Tov-21-G was “inactive” throughout. Further, the Potency result (in the test on Tov112D; in [1]) was “inactive” in each case.

Regarding `CCC1(CCC(C)C)C(=O)NC(=O)NC1=O`, the Potency result in the test on Hek293T, with JEG-3, in the test on OV90, with PA-1, in the test on Tov-21-G and in the test with Tov112D was “inactive” throughout. In addition, the Potency result (in test [1]; in the test on astro) was “inactive” in each case.
